# Luciferase inh: Firefly luciferase inhibition profiling of diverse chemical library using quantitative high-throughput screening; Luciferin 4-monooxygenase (Photinus pyralis), P08659; purified P. pyralis luciferase, luminescence, biochemical; Potency, µM (doses to about 115 µM), most hits filed as inhibitors; actives 2.5% (n = 76,000); AID 1347043, 2019; also: % is scaled to controls: 0 for no effect and ±100 for the full control effect; nearly all actives have a fitted effect of over 65% in size
# Target sequence (P08659 whole entry, looked up): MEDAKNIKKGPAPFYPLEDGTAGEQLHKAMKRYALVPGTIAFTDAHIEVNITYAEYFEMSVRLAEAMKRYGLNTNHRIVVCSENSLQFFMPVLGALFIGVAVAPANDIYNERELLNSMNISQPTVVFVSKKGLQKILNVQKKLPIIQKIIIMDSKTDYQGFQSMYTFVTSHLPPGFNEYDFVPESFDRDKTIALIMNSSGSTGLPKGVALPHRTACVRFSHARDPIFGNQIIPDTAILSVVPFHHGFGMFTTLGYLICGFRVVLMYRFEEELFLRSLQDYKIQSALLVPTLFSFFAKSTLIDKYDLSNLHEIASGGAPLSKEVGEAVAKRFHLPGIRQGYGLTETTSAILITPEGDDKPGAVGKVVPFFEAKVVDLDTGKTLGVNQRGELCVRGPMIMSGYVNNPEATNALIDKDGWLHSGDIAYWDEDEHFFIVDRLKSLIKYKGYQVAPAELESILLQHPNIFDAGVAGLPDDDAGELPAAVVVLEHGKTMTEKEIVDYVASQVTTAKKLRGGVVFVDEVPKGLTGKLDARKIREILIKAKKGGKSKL
#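 Cell-free enzyme assay, 10nM P. pyralis luciferase, luciferin and ATP each at 10uM. Inhibition profiled over a 6-point titration, read as luminescence.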
# GPT2 inh: Primary qHTS assay for inhibitors of Glutamate pyruvate transaminase 2 (GPT2). Alanine aminotransferase 2 (Homo sapiens), Q8TD30. actives 0.25% (n = 100,000). Recombinant GPT2, coupled pyruvate oxidase/HRP Amplex Red fluorescence. AID 1671188, 2021. Potency, µM (top dose mostly 57.7 µM), inactives show at the highest dose activity change, negative = inhibition, hits mostly inhibitors; also: % is scaled to controls: 0 for no effect and ±100 for the full control effect; nearly all actives have a fitted effect of over 60% in size
#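 Recombinant GPT2 (10ng/uL) with 250uM a-KG and 2mM L-alanine, 30 min at room temperature, in HEPES pH 7.5 buffer. Pyruvate detected by pyruvate oxidase/HRP/Amplex Red fluorescence after 30 min in the dark; AOA (50uM) as positive control.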
# HEK293 tox: Cytotoxic Profiling in HEK 293 Cell Line of Diverse Libraries Using Quantitative High-Throughput Screening. HEK 293 viability, ATP luminescence (CellTiter-Glo), 48-72 h. Potency, µM (series often up to 115 µM), without a hit: at the top dose activity change, negative = cytotoxicity, usual class: inhibitors. actives 6.6% (n = 94,000); also: % is scaled to controls: 0 for no effect and ±100 for the full control effect; nearly all actives have a fitted effect of over 60% in size
#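 HEK 293 seeded at 250 cells/well receive compound via pintool. After 48 or 72 hr at 37 degree Celsius, 5% CO2 and 95% humidity, CellTiter-Glo is dispensed and luminescence read following 10 min at room temperature.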
# NPR1 antag: Natriuretic polypeptide receptor (hNpr1) antagonism - Primary qHTS; Atrial natriuretic peptide receptor 1 (Homo sapiens), P16066; HEK293 hNpr1 GloSensor cGMP, ANP-stimulated luminescence; Potency, µM (titrated, usually from 46.3 µM), without a hit: at the highest dose activity change, negative = inhibition, hits mostly inhibitors; actives 1.6% (n = 76,000); AID 1347048, 2019; calls by dose curve; also: % is scaled to controls: 0 for no effect and ±100 for the full control effect; nearly all actives have a fitted effect of over 60% in size
#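 HEK293 cells stably expressing human Npr1 and cGMP GloSensor pGS-40F, loaded 2 h with 2% GloSensor reagent, given compound 30 min at room temperature. Luminescence read before and 20 min after 0.1 nM hNppA.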
# NIH3T3 tox: Cytotoxic Profiling in NIH 3T3 Cell Line of Diverse Libraries Using Quantitative High-Throughput Screening. NIH 3T3 viability, CellTiter-Glo ATP luminescence, 48-72 h. Potency, µM (doses to about 96.7 µM), for inactives: at the top dose activity change, negative = cytotoxicity, most hits filed as inhibitors. actives 4.3% (n = 94,000). AID 1345082, 2018; also: % is scaled to controls: 0 for no effect and ±100 for the full control effect; nearly all actives have a fitted effect of over 55% in size
#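 Mouse fibroblast NIH 3T3 cells, 400 per well, received compound via pintool and were incubated for 48 or 72 hr prior to CellTiter-Glo ATP luminescence measurement.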
# Npr1 antag conf: Natriuretic polypeptide receptor (hNpr1) antagonism - Confirmation | Potency, µM (series often up to 57.6 µM), inactives show at the highest dose activity change, negative = inhibition, usual class: inhibitors | AID 1347044, 2019 | shares compounds with NPR1 antag | HEK293 hNpr1 cGMP GloSensor luminescence, ANP-stimulated | actives 76% (n = 1,400); calls by dose curve; also: nearly all actives have a fitted effect of over 70% in size
# Npr2 selectivity: Natriuretic polypeptide receptor (hNpr2) antagonism - Subtype selectivity assay | Potency, µM (top dose mostly 57.6 µM), without a hit: at the top dose activity change, negative = inhibition, hits mostly inhibitors | actives 67% (n = 1,400) | shares compounds with NPR1 antag | HEK293 hNpr2 GloSensor cGMP luminescence, CNP-stimulated | AID 1347046, 2019; calls by dose curve; also: nearly all actives have a fitted effect of over 70% in size
# FLuc counter: Natriuretic polypeptide receptor (hNpr1) antagonism - Confirmation firefly luciferase (FLuc) inhibition counterscreen; shares compounds with NPR1 antag; purified FLuc enzyme, luminescence, Km substrate; Potency, µM (series often up to 57.6 µM), without a hit: top-dose activity change, negative = inhibition, actives largely listed as inhibitors; actives 0.7% (n = 1,400); also: 0% is about no effect
# GloSensor ctrl: Natriuretic polypeptide receptor (hNpr1) antagonism - Counterscreen GloSensor control cell line | shares compounds with NPR1 antag | HEK293 GloSensor cGMP, SNP-stimulated, luminescence | Potency, µM (series often up to 57.6 µM), inactives show top-dose activity change, negative = inhibition, most hits filed as inhibitors | actives 69% (n = 1,400); calls by dose curve; also: % is scaled to controls: 0 for no effect and ±100 for the full control effect; nearly all actives have a fitted effect of over 70% in size
# Active calls of the source: *; i = inactive; ? = inconclusive; / = no result given; [ ] = dose if it differs, or a comment. An excerpt weighted towards active compounds, which were near 10% of everything screened. Unless noted, calls follow the shape of the dose curve; as a rule, active = well fitted curve in the direction sought with a large enough effect; inconclusive = small, poorly fitted or top-dose-only effect, or another doubt; inactive = no such curve, though single readings can be large; an effect the other way counts as inactive or inconclusive. Potency is read from the fitted curve at half-maximal effect.
SMILES,Luciferase inh,GPT2 inh,HEK293 tox,NPR1 antag,NIH3T3 tox,Npr1 antag conf,Npr2 selectivity,FLuc counter,GloSensor ctrl
CCc1cccc2c(C(CC(=O)NCCOC)c3ccc(OC)c(OC)c3)c[nH]c12 (stereo not given),i,i,-4%,0%,-7%,/,/,/,/
O=C(NCC1CC1)c1ccc2nnc(-c3cccc(C(F)(F)F)c3)n2c1,/,0%,?,/,?,/,/,/,/
O=C(NC[C@H]1Cn2c(-c3ccc4c(c3)OCCO4)cnc2CO1)Nc1ccccc1,i,-21%[88.5 µM],100µM*,?,89µM*,?,?,-13%[86.2 µM],-25%[86.2 µM]
CC(C)(C)c1noc(-c2nnn3c2COC(c2ccc(F)cc2)C3)n1 (stereo not given),i,i,?,?,-17%,?,?,3%,-24%
CC(C)(C)c1nnc2ccc(C(=O)NCc3cccc(Cl)c3)cn12,/,i,?,/,?,/,/,/,/
CC(C)CCN1CCC(N2CCN(S(=O)(=O)c3ccc4c(c3)CCCC4)CC2)C1=O (stereo not given),i,-19%,?,?,?,-30%,-24%,5%,-8%
O=[S+]([O-])(Nc1ccccc1)c1ccc2c(c1)OCCN(Cc1ccncc1)C2,i,-5%[88.5 µM],?,?,?,40µM*,35µM*,-2%[86.2 µM],31µM*
O=C(C1CCC1)N1CCn2c(nnc2[C@@H]2C[C@@H](O)CN2Cc2ccccc2)C1,i,-9%,0%,2%,-5%,/,/,/,/
Cc1ccc(Nc2ccnc(N3CCCC(C(=O)N4CCOCC4)C3)n2)cc1 (stereo not given),/,i,?,/,?,/,/,/,/
O=C(CCc1nc2ccccc2s1)N1CCN(C(=O)c2ccco2)CC1,i,1%,-10%,-2%,-9%,/,/,/,/
CN(C)[C@@H]1CO[C@H](CNS(C)(=O)=O)[C@H]1O,i,0%[88.5 µM],i,3%[70.6 µM],1%[230 µM],/,/,/,/
CSc1nccc(N2CCC3(CC2)CC(=O)N(CC(C)C)C3)n1,i,-29%,?,7.1µM*,?,6.9µM*,11µM*,-1%,5.4µM*
COc1ccc(CN2Cc3[nH]cnc3C[C@H]2C(=O)NCc2ccccc2)c2ccccc12,i,?,89µM*,?,?,?,?,0%[86.2 µM],-23%[86.2 µM]
Cn1ncc2c(C(=O)NCCc3ccccc3)cc(-c3cccc(F)c3)nc21,/,/,?,/,-30%,/,/,/,/
O=C(NCCc1noc(-c2ccccc2)n1)c1ccccc1,i,-15%,?,-15%,-27%,/,/,/,/
O=C(CC1CCCC1)N1CCN2CCS(=O)(=O)N(C3CC3)C(=O)C2C1 (stereo not given),/,i,?,/,-33%,/,/,/,/
CCC(=O)N1CCCN(CCN(C)C)c2ccccc21,i,0%,-2%,5%,-2%,/,/,/,/
O=C(Nc1nc2cc(C(F)(F)F)cc(NC3CC3)n2n1)c1cccnc1,/,-1%,/,/,/,/,/,/,/
CNC(=O)c1cc(C2CC2)nc2c1c(C1CCCN(C(=O)Cc3ccccc3)C1)nn2C (stereo not given),/,/,-6%,/,-11%,/,/,/,/
CN1CCC2(CC1)CN(C(=O)Cc1cccs1)Cc1ccccc1O2,i,4%,-28%,-14%,?,/,/,/,/
COc1ccc(-n2nc(C)c([C@@H]3C=C[C@@H](NS(=O)(=O)c4cccs4)C3)c2C)cc1,i,2%[88.5 µM],?,?,?,?,?,-4%[86.2 µM],35µM*
COCCNC(=O)c1cc(-c2cc(Cl)cc(Cl)c2)c2nncn2n1,/,i,-9%[172 µM],/,-4%[138 µM],/,/,/,/
COc1cccc(-c2noc(CC3CCN(C(=O)c4ccc(OC)c(OC)c4)CC3)n2)c1,i,1%,?,11µM*,?,9.7µM*,12µM*,1%,11µM*
O=C(Nc1ccc2cn[nH]c2c1)c1ccc2c(c1)OCCN(c1ccccc1)C2,i,-9%[88.5 µM],45µM*,?,40µM*,35µM*,?,-18%[86.2 µM],35µM*
COc1ccccc1N1CCN(CC[C@H]2CN(C(=O)Nc3ccc(C(F)(F)F)cc3)CC[C@H]2CC(=O)O)CC1,i,?,-3%,3%,-3%,/,/,/,/
Cc1nc(-c2ccc(F)cc2)n(Cc2ccc(F)c(F)c2)c(=O)c1CCO,i,i,?,-23%,?,/,/,/,/
O=C(Nc1cccc(Cl)c1)C1CCCN(Cc2cccc(-c3ccc(F)cc3F)c2)C1 (stereo not given),/,-2%,?,/,?,/,/,/,/
CC(=O)c1ccc(N2CCN(C(=O)c3cc4n(n3)CC(c3ccc(Cl)cc3)OC4)CC2)cc1 (stereo not given),i,i,?,11µM*,?,22µM*,24µM*,-2%,24µM*
COc1ccc(C2Cn3nnc(C(=O)N4CCN(C(=O)Cc5ccccc5Cl)CC4)c3CO2)cc1 (stereo not given),i,i,?,?,0%,12µM*,15µM*,1%,11µM*
CC(=O)c1c(C)nn(CC(=O)N2CCn3nc(Cc4ccccc4)cc3C2)c1C,i,1%[11.5 µM],?,11µM*,-34%,22µM*,19µM*,-1%,14µM*
